What all share (test): DAPPL (digital affinity profiling via proximity ligation, sequencing); 10 mM Tris-HCl pH 7.5, 50 mM NaCl, 1 mM DTT, 4% glycerol, room temperature, 30 min; GST-TFs on glutathione beads, 16-mer random dsDNA library, 0.1% formaldehyde crosslink after washing; high values mean tight binding
The target in one test is T1, FLI1 (Homo sapiens, UniProt Q01543 1-452).
T1 sequence: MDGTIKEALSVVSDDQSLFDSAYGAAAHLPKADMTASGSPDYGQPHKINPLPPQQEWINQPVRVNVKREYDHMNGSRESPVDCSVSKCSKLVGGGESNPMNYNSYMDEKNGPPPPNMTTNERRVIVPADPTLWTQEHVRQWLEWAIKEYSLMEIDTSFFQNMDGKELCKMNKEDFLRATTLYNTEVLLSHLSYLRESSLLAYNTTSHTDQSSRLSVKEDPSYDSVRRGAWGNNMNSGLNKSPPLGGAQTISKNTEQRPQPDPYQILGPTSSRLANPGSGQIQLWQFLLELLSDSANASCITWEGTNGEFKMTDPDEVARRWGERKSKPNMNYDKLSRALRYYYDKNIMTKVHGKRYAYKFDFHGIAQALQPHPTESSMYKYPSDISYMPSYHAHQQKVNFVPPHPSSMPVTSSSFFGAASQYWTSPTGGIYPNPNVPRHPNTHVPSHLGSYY
The conditions noted are these: protein: recombinant; tags: N-terminal GST; dsDNA, one strand shown. The method, boiled down: (§1)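 The binding signal reported is, for every hexamer, its read frequency for a factor over its read frequency for the tag-only sample. Reads came from pools of yeast-expressed, GST-fused human transcription factors on glutathione beads, barcoded with DNA and mixed with that sample, which were incubated with 200 nmole of a random double-stranded 16-mer DNA library in Tris/NaCl/DTT/glycerol buffer at room temperature for 30 min. After washing, the pools were crosslinked with 0.1% formaldehyde, proximity-ligated with BsaI/T4 ligase for 1 h at 37 °C, PCR-amplified and sequenced on an Illumina NextSeq500.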

Another test deals with T2, ELK1 (Homo sapiens, UniProt P19419 1-428).
T2 sequence: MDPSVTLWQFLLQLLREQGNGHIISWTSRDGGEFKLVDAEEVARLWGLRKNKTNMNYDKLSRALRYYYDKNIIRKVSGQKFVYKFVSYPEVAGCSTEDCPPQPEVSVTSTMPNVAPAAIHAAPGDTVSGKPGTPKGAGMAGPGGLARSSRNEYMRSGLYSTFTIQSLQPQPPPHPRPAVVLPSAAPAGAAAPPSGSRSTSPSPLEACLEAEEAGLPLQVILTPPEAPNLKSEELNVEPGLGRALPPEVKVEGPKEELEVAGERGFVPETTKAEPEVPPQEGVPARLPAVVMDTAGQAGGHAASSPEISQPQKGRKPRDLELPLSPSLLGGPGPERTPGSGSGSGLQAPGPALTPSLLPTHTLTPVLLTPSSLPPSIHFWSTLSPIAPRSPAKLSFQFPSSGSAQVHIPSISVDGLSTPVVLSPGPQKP
The conditions noted are these: protein: recombinant; tags: N-terminal GST; dsDNA, one strand shown. The method, boiled down: as §1

A further test has as its target T3, GABPA (Homo sapiens, UniProt Q06546 1-454).
T3 sequence: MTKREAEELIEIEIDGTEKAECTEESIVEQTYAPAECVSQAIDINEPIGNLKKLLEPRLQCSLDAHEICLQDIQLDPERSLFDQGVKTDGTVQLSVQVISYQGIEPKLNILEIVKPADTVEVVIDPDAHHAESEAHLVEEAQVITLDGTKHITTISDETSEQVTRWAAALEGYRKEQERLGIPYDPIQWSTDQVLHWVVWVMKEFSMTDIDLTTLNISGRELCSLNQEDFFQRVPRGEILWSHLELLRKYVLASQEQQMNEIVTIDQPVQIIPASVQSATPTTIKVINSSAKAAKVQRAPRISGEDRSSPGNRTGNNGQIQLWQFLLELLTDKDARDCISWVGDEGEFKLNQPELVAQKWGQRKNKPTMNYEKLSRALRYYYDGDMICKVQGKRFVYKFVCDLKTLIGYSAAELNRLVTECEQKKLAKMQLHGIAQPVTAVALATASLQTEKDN
The conditions noted are these: protein: recombinant; tags: N-terminal GST; dsDNA, one strand shown. In a few lines:
as §1

In a further test the target is T4, ERG (Homo sapiens, UniProt P11308 1-479).
T4 sequence: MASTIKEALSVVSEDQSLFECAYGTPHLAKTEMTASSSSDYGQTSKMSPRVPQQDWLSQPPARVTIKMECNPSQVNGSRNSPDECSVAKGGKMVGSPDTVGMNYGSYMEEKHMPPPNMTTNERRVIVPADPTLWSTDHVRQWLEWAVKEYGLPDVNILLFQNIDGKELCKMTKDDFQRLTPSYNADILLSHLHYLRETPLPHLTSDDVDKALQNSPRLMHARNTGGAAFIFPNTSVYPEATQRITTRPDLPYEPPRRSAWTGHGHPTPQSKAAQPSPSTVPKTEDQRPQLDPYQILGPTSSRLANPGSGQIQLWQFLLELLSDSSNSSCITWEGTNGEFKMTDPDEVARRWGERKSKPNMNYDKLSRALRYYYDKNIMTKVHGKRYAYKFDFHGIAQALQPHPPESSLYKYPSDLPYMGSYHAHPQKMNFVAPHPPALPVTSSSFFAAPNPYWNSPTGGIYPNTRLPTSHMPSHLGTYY
The conditions noted are these: protein: recombinant; tags: N-terminal GST; dsDNA, one strand shown. In a few lines: as §1

In a further test the target is ELF1 (Homo sapiens, UniProt P32519 1-619). As to conditions: protein: recombinant; tags: N-terminal GST; dsDNA, one strand shown. In a few lines: as §1
ELF1, sequence (P32519 whole entry): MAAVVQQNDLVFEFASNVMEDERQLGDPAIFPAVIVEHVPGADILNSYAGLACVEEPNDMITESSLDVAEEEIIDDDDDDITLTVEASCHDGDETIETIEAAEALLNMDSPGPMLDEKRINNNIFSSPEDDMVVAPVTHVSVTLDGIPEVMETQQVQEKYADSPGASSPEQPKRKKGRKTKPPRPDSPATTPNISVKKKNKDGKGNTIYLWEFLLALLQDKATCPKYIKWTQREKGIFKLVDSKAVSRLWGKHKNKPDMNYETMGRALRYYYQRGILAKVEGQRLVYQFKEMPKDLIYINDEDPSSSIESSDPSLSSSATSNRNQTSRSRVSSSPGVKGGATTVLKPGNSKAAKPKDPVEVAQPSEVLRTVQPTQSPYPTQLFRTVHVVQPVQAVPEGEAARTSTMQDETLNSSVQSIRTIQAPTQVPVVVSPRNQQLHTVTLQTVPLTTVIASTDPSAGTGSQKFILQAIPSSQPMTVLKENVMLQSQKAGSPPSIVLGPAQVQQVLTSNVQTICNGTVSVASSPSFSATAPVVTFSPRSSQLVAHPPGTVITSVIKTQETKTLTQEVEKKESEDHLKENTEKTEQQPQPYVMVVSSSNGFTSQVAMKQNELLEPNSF
Another test deals with T5, EHF (Homo sapiens, UniProt Q9NZC4 1-300).
T5 sequence: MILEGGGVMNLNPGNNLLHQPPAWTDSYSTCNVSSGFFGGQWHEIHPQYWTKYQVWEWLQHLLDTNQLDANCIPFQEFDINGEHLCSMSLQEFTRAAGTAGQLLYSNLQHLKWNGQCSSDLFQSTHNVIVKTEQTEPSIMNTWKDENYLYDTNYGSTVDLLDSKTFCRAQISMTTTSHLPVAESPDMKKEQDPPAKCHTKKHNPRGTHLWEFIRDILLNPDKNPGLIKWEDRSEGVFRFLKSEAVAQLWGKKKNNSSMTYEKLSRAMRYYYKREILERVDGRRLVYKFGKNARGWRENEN
The conditions noted are these: protein: recombinant; tags: N-terminal GST; dsDNA, one strand shown. In a few lines: as §1

The target of another test is SPI1 (Homo sapiens, UniProt P17947 1-270). The conditions noted are these: protein: recombinant; tags: N-terminal GST; dsDNA, one strand shown. In a few lines:
as §1

The target of the next test is SPIB (Homo sapiens, UniProt Q01892 1-262). As to conditions: protein: recombinant; tags: N-terminal GST; dsDNA, one strand shown. In a few lines:
as §1

In a further test the target is T6, ELK3 (Homo sapiens, UniProt P41970 1-407).
T6 sequence: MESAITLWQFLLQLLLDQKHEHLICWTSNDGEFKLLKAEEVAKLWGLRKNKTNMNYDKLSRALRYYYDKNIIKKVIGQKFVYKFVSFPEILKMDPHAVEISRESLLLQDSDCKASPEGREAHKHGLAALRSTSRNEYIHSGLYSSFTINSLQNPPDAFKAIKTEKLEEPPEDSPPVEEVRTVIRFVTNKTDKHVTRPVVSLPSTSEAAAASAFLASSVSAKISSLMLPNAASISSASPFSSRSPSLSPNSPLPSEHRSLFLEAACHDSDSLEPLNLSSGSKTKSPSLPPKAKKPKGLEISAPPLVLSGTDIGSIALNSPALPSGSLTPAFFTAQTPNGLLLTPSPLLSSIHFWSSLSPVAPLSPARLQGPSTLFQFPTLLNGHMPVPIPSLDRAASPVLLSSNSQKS
The conditions noted are these: protein: recombinant; tags: N-terminal GST; dsDNA, one strand shown. In a few lines: as §1

Another test deals with T7, FEV (Homo sapiens, UniProt Q99581 1-238).
T7 sequence: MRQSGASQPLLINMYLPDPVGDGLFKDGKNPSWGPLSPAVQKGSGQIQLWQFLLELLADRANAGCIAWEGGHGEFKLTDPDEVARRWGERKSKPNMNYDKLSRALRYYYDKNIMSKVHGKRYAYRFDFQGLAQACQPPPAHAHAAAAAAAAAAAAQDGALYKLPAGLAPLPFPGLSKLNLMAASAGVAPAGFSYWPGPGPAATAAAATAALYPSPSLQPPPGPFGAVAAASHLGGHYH
As to conditions: protein: recombinant; tags: N-terminal GST; dsDNA, one strand shown. The method, boiled down:
as §1

The next test addresses ETV5 (Homo sapiens, UniProt P41161 1-510). The conditions noted are these: protein: recombinant; tags: N-terminal GST; dsDNA, one strand shown. In a few lines:
as §1

For another test, the target named is HSF1 (Homo sapiens, UniProt Q00613 1-529). As to conditions: protein: recombinant; tags: N-terminal GST; chain copies: 3; dsDNA, one strand shown. The method, boiled down: as §1
HSF1, sequence (Q00613 whole entry): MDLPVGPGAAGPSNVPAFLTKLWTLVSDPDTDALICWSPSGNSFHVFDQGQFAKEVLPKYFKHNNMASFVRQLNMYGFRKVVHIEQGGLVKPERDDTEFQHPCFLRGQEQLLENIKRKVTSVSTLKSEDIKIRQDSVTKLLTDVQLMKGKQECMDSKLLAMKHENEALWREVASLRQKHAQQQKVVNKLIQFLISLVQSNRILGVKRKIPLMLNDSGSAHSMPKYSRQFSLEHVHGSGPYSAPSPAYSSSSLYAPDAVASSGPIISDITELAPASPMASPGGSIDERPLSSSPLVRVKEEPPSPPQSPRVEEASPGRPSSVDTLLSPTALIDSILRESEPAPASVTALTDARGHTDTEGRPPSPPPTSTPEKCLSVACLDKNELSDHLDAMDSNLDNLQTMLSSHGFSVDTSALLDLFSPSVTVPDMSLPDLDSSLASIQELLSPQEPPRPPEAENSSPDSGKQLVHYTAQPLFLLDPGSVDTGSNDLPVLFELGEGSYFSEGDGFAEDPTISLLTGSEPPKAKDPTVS
Another test concerns the target T8, SPIC (Homo sapiens, UniProt Q8N5J4 1-248).
T8 sequence: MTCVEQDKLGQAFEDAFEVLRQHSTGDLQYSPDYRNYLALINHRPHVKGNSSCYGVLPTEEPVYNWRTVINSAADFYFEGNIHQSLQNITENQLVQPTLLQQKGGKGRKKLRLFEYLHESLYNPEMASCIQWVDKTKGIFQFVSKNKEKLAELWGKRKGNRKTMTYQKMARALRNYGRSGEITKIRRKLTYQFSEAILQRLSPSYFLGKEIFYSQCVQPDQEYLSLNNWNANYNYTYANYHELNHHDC
The conditions noted are these: protein: recombinant; tags: N-terminal GST; dsDNA, one strand shown. The method, boiled down: as §1

Another test addresses ELF4 (Homo sapiens, UniProt Q99607 1-663). The conditions noted are these: protein: recombinant; tags: N-terminal GST; dsDNA, one strand shown. The method, boiled down:
as §1

The next test addresses T9, ELK4 (Homo sapiens, UniProt P28324-2 1-405).
T9 sequence: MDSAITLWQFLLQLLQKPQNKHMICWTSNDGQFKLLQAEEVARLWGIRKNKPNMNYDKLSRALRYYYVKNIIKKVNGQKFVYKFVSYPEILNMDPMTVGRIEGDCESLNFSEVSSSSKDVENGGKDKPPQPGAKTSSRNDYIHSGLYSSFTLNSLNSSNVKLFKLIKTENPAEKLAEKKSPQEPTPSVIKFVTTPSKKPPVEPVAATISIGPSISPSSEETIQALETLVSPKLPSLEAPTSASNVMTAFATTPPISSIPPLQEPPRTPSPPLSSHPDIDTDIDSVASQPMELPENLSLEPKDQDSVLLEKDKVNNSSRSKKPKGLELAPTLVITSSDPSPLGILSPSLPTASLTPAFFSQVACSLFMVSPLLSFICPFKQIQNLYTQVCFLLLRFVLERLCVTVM
The conditions noted are these: protein: recombinant; tags: N-terminal GST; dsDNA, one strand shown. In a few lines:
as §1

The next test addresses T10, ELF3 (Homo sapiens, UniProt P78545 1-371).
T10 sequence: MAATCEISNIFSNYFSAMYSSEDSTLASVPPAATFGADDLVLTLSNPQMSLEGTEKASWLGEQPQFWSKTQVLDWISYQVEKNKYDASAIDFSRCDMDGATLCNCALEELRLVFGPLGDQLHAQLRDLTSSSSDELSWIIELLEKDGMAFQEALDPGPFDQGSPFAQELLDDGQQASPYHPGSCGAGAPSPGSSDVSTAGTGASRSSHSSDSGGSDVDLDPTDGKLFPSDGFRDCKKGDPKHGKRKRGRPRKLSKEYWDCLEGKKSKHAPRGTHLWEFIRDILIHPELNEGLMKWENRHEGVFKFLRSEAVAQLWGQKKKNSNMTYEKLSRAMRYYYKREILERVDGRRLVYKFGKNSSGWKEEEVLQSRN
The conditions noted are these: protein: recombinant; tags: N-terminal GST; dsDNA, one strand shown. The method, boiled down: as §1

The target in the next test is CRX (Homo sapiens, UniProt O43186 1-299). As to conditions: protein: recombinant; tags: N-terminal GST; dsDNA, one strand shown. In a few lines: as §1
CRX, sequence (O43186 whole entry): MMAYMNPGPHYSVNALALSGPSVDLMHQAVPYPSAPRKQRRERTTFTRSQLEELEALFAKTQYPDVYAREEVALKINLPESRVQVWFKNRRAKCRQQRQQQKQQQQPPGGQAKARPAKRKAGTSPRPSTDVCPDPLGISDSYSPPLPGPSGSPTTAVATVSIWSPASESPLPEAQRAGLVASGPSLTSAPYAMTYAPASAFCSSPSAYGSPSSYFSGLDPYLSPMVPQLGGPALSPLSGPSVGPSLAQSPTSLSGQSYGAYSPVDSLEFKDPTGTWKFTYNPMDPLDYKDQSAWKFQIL
A further test addresses ETV1 (Homo sapiens, UniProt P50549 1-477). The conditions noted are these: protein: recombinant; tags: N-terminal GST; dsDNA, one strand shown. In a few lines: as §1

Experimental findings from article PMC7862700, “An all-to-all approach to the identification of sequence-specific readers for epigenetic DNA modifications on cytosine” are described below.

ELF4, sequence (Q99607 whole entry): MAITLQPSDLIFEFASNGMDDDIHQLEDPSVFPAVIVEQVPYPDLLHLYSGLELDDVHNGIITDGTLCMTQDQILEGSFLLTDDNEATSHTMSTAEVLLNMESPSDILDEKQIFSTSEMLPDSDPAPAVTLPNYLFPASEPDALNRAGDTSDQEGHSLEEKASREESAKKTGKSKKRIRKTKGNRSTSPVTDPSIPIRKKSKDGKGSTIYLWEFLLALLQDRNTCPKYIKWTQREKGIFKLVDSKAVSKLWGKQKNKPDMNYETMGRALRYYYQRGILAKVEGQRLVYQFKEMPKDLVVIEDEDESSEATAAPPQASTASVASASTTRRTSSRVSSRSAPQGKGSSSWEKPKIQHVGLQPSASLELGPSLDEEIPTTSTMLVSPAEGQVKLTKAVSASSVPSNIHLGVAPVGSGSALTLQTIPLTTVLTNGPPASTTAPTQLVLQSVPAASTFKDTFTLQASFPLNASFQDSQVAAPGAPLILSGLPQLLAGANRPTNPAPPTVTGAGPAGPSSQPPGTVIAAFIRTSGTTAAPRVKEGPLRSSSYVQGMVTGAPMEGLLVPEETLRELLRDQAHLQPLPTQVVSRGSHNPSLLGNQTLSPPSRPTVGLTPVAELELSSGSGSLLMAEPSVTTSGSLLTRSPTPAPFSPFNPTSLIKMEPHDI
ETV5, sequence (P41161 whole entry): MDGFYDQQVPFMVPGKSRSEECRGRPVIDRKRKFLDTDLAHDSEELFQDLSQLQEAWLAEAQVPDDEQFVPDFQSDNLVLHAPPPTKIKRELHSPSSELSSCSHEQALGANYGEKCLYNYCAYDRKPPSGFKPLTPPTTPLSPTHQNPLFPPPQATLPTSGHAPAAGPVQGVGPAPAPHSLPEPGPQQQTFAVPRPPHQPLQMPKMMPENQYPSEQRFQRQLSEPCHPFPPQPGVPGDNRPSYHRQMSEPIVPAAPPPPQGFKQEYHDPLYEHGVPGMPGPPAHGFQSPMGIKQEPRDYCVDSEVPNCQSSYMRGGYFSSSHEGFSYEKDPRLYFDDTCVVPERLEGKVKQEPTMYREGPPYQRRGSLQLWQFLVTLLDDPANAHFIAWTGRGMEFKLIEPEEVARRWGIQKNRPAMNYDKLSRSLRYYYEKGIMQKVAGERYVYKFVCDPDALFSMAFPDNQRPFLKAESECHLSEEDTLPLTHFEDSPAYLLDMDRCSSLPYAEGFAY
SPIB, sequence (Q01892 whole entry): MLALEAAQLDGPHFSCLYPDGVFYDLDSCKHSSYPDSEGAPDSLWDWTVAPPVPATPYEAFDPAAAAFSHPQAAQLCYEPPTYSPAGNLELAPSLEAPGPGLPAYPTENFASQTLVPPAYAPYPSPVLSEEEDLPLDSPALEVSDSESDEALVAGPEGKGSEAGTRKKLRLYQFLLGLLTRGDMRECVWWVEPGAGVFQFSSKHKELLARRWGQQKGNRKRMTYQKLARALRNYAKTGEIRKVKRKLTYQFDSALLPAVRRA
ETV1, sequence (P50549 whole entry): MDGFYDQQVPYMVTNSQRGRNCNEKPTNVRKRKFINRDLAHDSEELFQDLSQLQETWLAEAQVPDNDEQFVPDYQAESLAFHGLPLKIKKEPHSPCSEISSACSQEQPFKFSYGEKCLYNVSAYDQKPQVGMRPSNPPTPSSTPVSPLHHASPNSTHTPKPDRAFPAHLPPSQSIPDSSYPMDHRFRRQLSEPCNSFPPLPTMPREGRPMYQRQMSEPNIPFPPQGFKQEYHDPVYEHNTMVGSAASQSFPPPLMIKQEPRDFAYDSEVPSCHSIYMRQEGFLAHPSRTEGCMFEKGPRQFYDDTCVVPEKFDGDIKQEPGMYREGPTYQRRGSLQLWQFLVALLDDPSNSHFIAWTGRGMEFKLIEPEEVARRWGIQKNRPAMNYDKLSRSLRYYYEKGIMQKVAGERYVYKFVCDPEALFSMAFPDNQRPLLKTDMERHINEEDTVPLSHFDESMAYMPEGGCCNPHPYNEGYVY

As for TCCCGA, the binding signal with FLI1 was 1.39 fold enrichment (6-mer frequency, TF over GST control); with ELK1 it was 1.23 fold enrichment (6-mer frequency, TF over GST control); with GABPA, 1.47 fold enrichment (6-mer frequency, TF over GST control); with ERG, 1.27 fold enrichment (6-mer frequency, TF over GST control); with ELF1 it was 1.31 fold enrichment (6-mer frequency, TF over GST control); with EHF, 1.36 fold enrichment (6-mer frequency, TF over GST control). Moreover, the binding signal with SPI1 was 1.37 fold enrichment (6-mer frequency, TF over GST control); with SPIB it was 1.41 fold enrichment (6-mer frequency, TF over GST control); in the test with ELK3 it was 1.35 fold enrichment (6-mer frequency, TF over GST control); with FEV, 1.31 fold enrichment (6-mer frequency, TF over GST control); with ETV5 it was 1.37 fold enrichment (6-mer frequency, TF over GST control); with HSF1, 2.34 fold enrichment (6-mer frequency, TF over GST control). The binding signal in the test with SPIC is 1.36 fold enrichment (6-mer frequency, TF over GST control); in the test with ELF4, 1.25 fold enrichment (6-mer frequency, TF over GST control); with ELK4, 1.42 fold enrichment (6-mer frequency, TF over GST control); with ELF3, 1.26 fold enrichment (6-mer frequency, TF over GST control); with CRX it was 1.59 fold enrichment (6-mer frequency, TF over GST control); with ETV1, 1.29 fold enrichment (6-mer frequency, TF over GST control).
